Measurements published in PubChem BioAssay (EPA / NIEHS).
Records with an inconclusive call do not appear. The source made the active and inactive calls. How the source made its calls, unless noted: active means hit-call score of the fitted dose curve at least 0.9, where 1 is the maximum; inactive means score below 0.9.

Columns and labels:
[1] = CCTE_Simmons_MITO_max_resp_rate: CCTE's HepG2 Seahorse XF Respirometric Screening Assay at Maximal Respiratory State [uncoupled], Simmons Lab (AID 2284002); details: actives raise or lower the signal
Procedure, shortened: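 Maximal respiration in HepG2 cells is recorded as OCR by Seahorse XF following FCCP injection. Compounds span 125 nM–100 uM final; activity is called in either direction against DMSO.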

[2] = CCTE_Shafer_MEA_acute_spike_number: CCTE's Neural Acute Assay for Total Number of Spikes, Shafer Lab (AID 2284008);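 on AC50: curve fitted for decrease in spike count so AC50 reflects inhibitors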
Procedure, shortened: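 Cortical neurons from rat, matured to DIV 13 or 15 on microelectrode arrays, are recorded at 37 C before and during 40-min exposure to 0.03-40 uM compound. Wells need >/= 10 active electrodes.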

[3] = CCTE_Shafer_MEA_acute_firing_rate_mean: CCTE's Neural Acute Assay for Mean Firing Rate, Shafer Lab (AID 2284009);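 further: analyzed for loss of signal so actives lower firing rate relative to DMSO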
Procedure, shortened: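 Rat cortical neuron cultures matured to DIV 13 or 15, equilibrated 20 min at 37 C, then recorded 40 min for baseline. Compound (0.03-40 uM) added and a further 40 min recorded; percent change in mean firing rate calculated per well.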

[4] = CCTE_Harrill_HTTr_Viability_MCF7: CCTE's 6-hour Cell Viability Assessment for the High-Throughput Transcriptomics (HTTr) Platform, in MCF-7 cells cultured in DMEM + 10% fetal bovine serum, Harrill Lab (AID 2284010)
Procedure, shortened: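 Propidium iodide exclusion, imaged by high-content analysis, gauged viability after a six-hour exposure across eight concentrations. Cells were MCF-7 grown in DMEM with 10% fetal bovine serum; fits run in both directions against DMSO.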

[5] = CCTE_Harrill_HTTr_Apoptosis_MCF7: CCTE's 6-hour Apoptosis Assessment for the High-Throughput Transcriptomics (HTTr) Platform, in MCF-7 cells cultured in DMEM + 10% fetal bovine serum, Harrill Lab (AID 2284011)
Procedure, shortened: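 Cells are dosed with test chemicals at eight concentrations and imaged 6 hours later for caspase-3/7 activity using a green fluorogenic detection reagent. Activity is fitted in both directions against DMSO controls.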

[6] = CCTE_Harrill_HTTr_CellCount_MCF7: CCTE's Cell Proliferation Assessment for the High-Throughput Transcriptomics (HTTr) Platform, Harrill Lab (AID 2284012; active means hit-call score of the fitted dose curve at least 0.9, where 1 is the maximum;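 further: cells exposed to compound for six hours; intended direction is loss of nuclei count meaning fewer cells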)
Procedure, shortened: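 Cell count from high-content imaging of Hoechst-labeled nuclei serves as viability/growth readout. Chemicals were applied to MCF-7 cells in eight concentrations for six hours, with fitting in both directions relative to DMSO.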

[7] = CCTE_Shafer_MEA_acute_burst_number: CCTE's Neural Acute Assay for Single-Electrode Bursts, Shafer Lab (AID 2284013)
Procedure, shortened: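 Percent change in single-electrode burst number per well, from 40-min recordings taken before and after adding compound (0.03-40 uM) to primary rat cortical neurons on MEA plates at DIV 13 or 15, 37 C.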

[8] = CCTE_Shafer_MEA_acute_burst_duration_mean: CCTE's Neural Acute Assay for Mean Burst Duration, Shafer Lab (AID 2284014);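 further: hits are decreases in mean burst duration relative to DMSO controls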
Procedure, shortened: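 Rat cortical cultures, DIV 13/15; 40 min baseline, then 40 min with compound (0.03-40 uM), 37 C. Spikes: 300-5000 Hz band-pass, 8x rms threshold. Read-out: % change in mean single-electrode burst duration, DMSO-referenced, loss direction.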

[9] = CCTE_Shafer_MEA_acute_per_burst_spike_number_mean: CCTE's Neural Acute Assay for Average Number of Spikes Per Burst, Shafer Lab (AID 2284015);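 further: hits are decreases in mean spikes per burst versus baseline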
Procedure, shortened: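 Primary rat cortical neurons on 48-well MEA plates, treated on DIV 13 or 15 at 0.03-40 uM. Spontaneous activity recorded 40 min before and 40 min after compound at 37 C; percent change in mean spikes per single-electrode burst per well, fitted in the loss direction versus DMSO.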

[10] = CCTE_Shafer_MEA_acute_interburst_interval_mean: CCTE's Neural Acute Assay for Mean Interburst Interval, Shafer Lab (AID 2284016);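 further: percent change of mean interburst interval versus each well's own pre-dose baseline; curves fitted for decrease in interburst interval relative to DMSO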
Procedure, shortened: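 Primary rat cortical neurons on 16-electrode MEA wells were recorded 40 min at baseline on DIV 13 or 15, then 40 min after compound (0.03-40 uM), at 37 C. Value is percent change in mean interburst interval per well, DMSO as negative control.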

Measured: AC50

C=C(C)[C@H]1Cc2c(ccc3c2O[C@@H]2COc4cc(OC)c(OC)cc4[C@@H]2C3=O)O1
active: [1] 0.0663 µM | [2] 2.81 µM | [3] 2.85 µM
inactive: all other assays above

Nc1c(Cl)cc([N+](=O)[O-])cc1Cl
active: [10] 30.2 µM
not listed: [1]
inactive: all other assays above

CCCCOC(=O)[C@@H](C)Oc1ccc(Oc2ccc(C#N)cc2F)cc1
inactive: [1] | [4] | [5]

CCCSP(=O)(OCC)SCCC
inactive: [4] | [5] | [6]
active: [1] 38.1 µM

CC(C)=CC1C(C(=O)OCN2C(=O)C3=C(CCCC3)C2=O)C1(C)C (stereo not drawn)
active: [1] 39.9 µM
inactive: all other assays above

CC1=NNC(=O)N(/N=C/c2cccnc2)C1
not listed: [1]
inactive: all other assays above

CCc1cccc(C)c1N(C(=O)CCl)C(C)COC (stereo not drawn)
active: [1] 39.7 µM | [2] 27 µM | [3] 27 µM | [7] 14.8 µM
inactive: all other assays above

CC(C1CC1)C(O)(Cn1cncn1)c1ccc(Cl)cc1 (stereo not drawn)
active: [1] 50 µM
inactive: [4] | [5] | [6]

CCOP(=S)(OCC)SCCSCC
not listed: [6]
inactive: all other assays above

CCC(CC)Nc1c([N+](=O)[O-])cc(C)c(C)c1[N+](=O)[O-]
active: [1] 29.8 µM
inactive: [4] | [5]

CC(COc1ccc(Oc2ccccc2)cc1)Oc1ccccn1 (stereo not drawn)
active: [2] 20 µM | [3] 20 µM | [8] 20 µM | [9] 10.2 µM
inactive: all other assays above

CCOC(=O)CC(SP(=O)(OC)OC)C(=O)OCC (stereo not drawn)
not listed: [1] | [6]
inactive: all other assays above

CCCOc1nn(C(=O)NS(=O)(=O)c2ccccc2C(=O)OC)c(=O)n1C
inactive: [4] | [5] | [6]

CCOP(=S)(OCC)OC(Cl)C(Cl)(Cl)Cl (stereo not drawn)
inactive: [4] | [5] | [6]

CNc1cnn(-c2cccc(C(F)(F)F)c2)c(=O)c1Cl
inactive: [4] | [5] | [6]

CCOP(=S)(OCC)Oc1ccc([N+](=O)[O-])cc1
inactive: [4] | [5] | [6]

C#CC(C)(C)NC(=O)c1cc(Cl)cc(Cl)c1
inactive: [4] | [5]

CC(Oc1cccc(Cl)c1)C(=O)O (stereo not drawn)
inactive: [4] | [5]

Nc1nc(N)nc(NC2CC2)n1
inactive: [4] | [5] | [6]

CNC(=O)Oc1cccc2c1OC(C)(C)O2
inactive: [4] | [5] | [6]

S=C1NCCN1
inactive: [4] | [5]

COP(=O)(OC)SCn1c(=O)oc2cc(Cl)cnc21
inactive: [4] | [5] | [6]

CN(C)C(=O)Nc1cccc(C(F)(F)F)c1
inactive: [4] | [5]

COc1ccc(C(=CC(=O)N2CCOCC2)c2ccc(Cl)cc2)cc1OC
inactive: [4] | [5] | [6]

CCNc1nc(Cl)nc(NC(C)(C)C#N)n1
inactive: [4] | [5]

CCOP(=O)(OCC)Oc1cc(C)nc(C(C)C)n1
inactive: [4] | [5] | [6]

CCCSP(=O)(OCC)Oc1ccc(Br)cc1Cl (stereo not drawn)
inactive: [4] | [5] | [6]

CC(C)[C@H](C(=O)O[C@H](C#N)c1cccc(Oc2ccccc2)c1)c1ccc(Cl)cc1
active: [7] 0.928 µM
not listed: [1] | [6]
inactive: all other assays above

COc1cccc(C(=O)NN(C(=O)c2cc(C)cc(C)c2)C(C)(C)C)c1C
inactive: [4] | [5] | [6]

CNC(=O)ON=C(C)SC
inactive: [4] | [5]

CCOC(=O)COc1cc(-c2nn(C)c(OC(F)F)c2Cl)c(F)cc1Cl
inactive: [4] | [5]

CCCCN(CC)c1c([N+](=O)[O-])cc(C(F)(F)F)cc1[N+](=O)[O-]
inactive: [4] | [5]

CN(C)NC(=O)CCC(=O)O
not listed: [1] | [6]
inactive: all other assays above

CCCCOC(=O)c1ccccc1C(=O)O
inactive: [4] | [5] | [6]

COc1cc(OC)nc(Sc2cccc(Cl)c2C(=O)O)n1
not listed: [1] | [6]
inactive: all other assays above

Cc1nn(-c2cc(NS(C)(=O)=O)c(Cl)cc2Cl)c(=O)n1C(F)F
inactive: [4] | [5] | [6]

CSc1nnc(C(C)(C)C)c(=O)n1N
inactive: [4] | [5]

CCOP(=S)(OCC)Oc1cc(C)nc(C(C)C)n1
inactive: [4] | [5] | [6]

Cc1cc(C2CC2)nc(Nc2ccccc2)n1
inactive: [4] | [5] | [6]

Cc1ccn2nc(S(=O)(=O)Nc3c(F)cccc3F)nc2n1
not listed: [1] | [6]
inactive: all other assays above

CCC(=NOC/C=C/Cl)C1=C(O)CC(C2CCOCC2)CC1=O (stereo not drawn)
inactive: [4] | [5]

CNC(=O)ON=C(SC)C(=O)N(C)C
not listed: [1]
inactive: all other assays above

CN1COCN(Cc2cnc(Cl)s2)C1=N[N+](=O)[O-]
not listed: [1] | [6]
inactive: all other assays above

CCCCSP(=O)(SCCCC)SCCCC
inactive: [4] | [5]

CCOP(=O)(SC(C)CC)N1CCSC1=O (stereo not drawn)
inactive: [4] | [5]

CSc1nc(NC(C)C)nc(NC(C)C)n1
inactive: [4] | [5] | [6]

O=c1ccc(=O)[nH][nH]1
inactive: [4] | [5] | [6]
